An excerpt weighted towards active compounds, which were near 16% of everything screened.
TDP1 block: qHTS Assay for Inhibitors of Tyrosyl-DNA Phosphodiesterase (TDP1). Tyrosyl-DNA phosphodiesterase 1 (Homo sapiens), Q9NUW8. recombinant TDP1, AlphaScreen DNA substrate cleavage. Potency, µM (titrated, usually from 130 µM), hits mostly inhibitors. actives 0.28% (n = 350,000). AID 485290, 2010; also: nearly all actives have a fitted effect of over 40% in size
Target sequence (Q9NUW8 whole entry, looked up): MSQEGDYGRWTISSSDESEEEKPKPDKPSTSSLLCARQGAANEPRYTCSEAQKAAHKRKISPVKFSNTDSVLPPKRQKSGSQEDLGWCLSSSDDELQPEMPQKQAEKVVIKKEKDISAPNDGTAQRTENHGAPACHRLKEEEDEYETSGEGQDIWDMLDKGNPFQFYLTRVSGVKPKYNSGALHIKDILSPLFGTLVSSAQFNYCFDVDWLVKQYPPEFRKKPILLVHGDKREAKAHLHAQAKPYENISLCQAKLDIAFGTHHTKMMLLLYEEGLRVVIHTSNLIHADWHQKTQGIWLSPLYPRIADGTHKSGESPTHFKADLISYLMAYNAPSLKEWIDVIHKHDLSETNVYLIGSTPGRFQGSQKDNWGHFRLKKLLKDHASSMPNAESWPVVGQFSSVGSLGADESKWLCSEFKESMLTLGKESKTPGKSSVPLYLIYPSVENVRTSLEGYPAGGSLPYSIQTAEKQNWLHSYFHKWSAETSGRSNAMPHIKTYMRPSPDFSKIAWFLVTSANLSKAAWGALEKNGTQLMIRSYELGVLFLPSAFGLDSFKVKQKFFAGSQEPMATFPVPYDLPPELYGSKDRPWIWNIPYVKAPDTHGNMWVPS
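Recombinant human Tdp1 (E. coli-expressed, 1 nM final) preincubated with compounds 15 min at room temperature, then 5'-biotin/3'-phosphotyrosine-FITC DNA substrate (15 nM final) added for 5 min. AlphaScreen beads (10 ug/ml final) added 10 min; cleavage lowers signal.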
DT40 TDP1 CPT: qHTS for Inhibitors of human tyrosyl-DNA phosphodiesterase 1 (TDP1): qHTS in cells in presence of CPT; chicken DT40 Tdp1-/-;hTDP1 cells + 20 nM CPT, ATP luminescence, 48 h; Potency, µM (highest dose often 46.2 µM), hits mostly inhibitors; actives 12% (n = 420,000); also: nearly all actives have a fitted effect of over 55% in size
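Chicken DT40 Tdp1-/- cells stably complemented with human TDP1 were seeded at 400 cells/well in medium containing 20 nM camptothecin, exposed to pin-transferred compounds, and grown at 37 °C for at least 48 hr. Viability was read as ATP luminescence.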
uPA generation: qHTS for Inhibitors of Cell Surface uPA Generation. actives 0.31% (n = 330,000). Potency, µM (series often up to 38.3 µM), actives largely listed as inhibitors. cell surface uPA generation assay, qHTS; active = well fitted inhibition curve with a large enough effect; inconclusive = small, poorly fitted or top-dose-only effect; inactive = no such curve, though single readings can be large or run the other way; tested in mouse RAW 264.7 cells; also: nearly all actives have a fitted effect of over 55% in size
TDP1 cell noCPT: qHTS for Inhibitors of human tyrosyl-DNA phosphodiesterase 1 (TDP1): qHTS in cells in absence of CPT. DT40 Tdp1-/- hTDP1 cells, no CPT, ATP luminescence, 48 h. Potency, µM (series often up to 46.2 µM), actives largely listed as inhibitors. actives 15% (n = 420,000). AID 686978, 2013; also: nearly all actives have a fitted effect of over 55% in size
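Luminescent ATP content (CellTiter-Glo) served as the growth readout. Knockout chicken DT40 cells expressing human TDP1 were exposed to compounds without camptothecin for a minimum 48 hr at 37 °C.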
miR-21 reporter: qHTS Assay for Modulators of miRNAs and/orActivators of miR-21. HeLa miR-21 FLuc reporter, luciferase, 48 h. Potency, µM (doses to about 38.3 µM), usual class: activators. 340,000 tested, under 10 active;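 also: miR-21 action dims this reporter so a rising signal means less miR-21 action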
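Compounds were titrated across several concentrations (up to approximately 40 uM) and incubated 48 hours with HeLa miR-21-FLuc reporter cells (miR-21 target sequence downstream of FLuc, endogenous miR-21). Readout was firefly luciferase luminescence after lytic detection reagent.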
A number is an active result; 0 = inactive; ? = inconclusive; - = not tested or not shown. Unless noted, calls follow the shape of the dose curve; as a rule, active = well fitted curve in the direction sought with a large enough effect; inconclusive = small, poorly fitted or top-dose-only effect, or another doubt; inactive = no such curve, though single readings can be large; an effect the other way counts as inactive or inconclusive.

SMILES | TDP1 block | DT40 TDP1 CPT | uPA generation | TDP1 cell noCPT | miR-21 reporter
COc1ccc(CNC(=O)C(=O)NCC2CCCO2)cc1 (stereo unspecified) | 0 | 16.4µM | 0 | 20.6µM | 0
Cc1cccc(CS(=O)(=O)c2nnc([C@H](Cc3ccccc3)NC(=O)OC(C)(C)C)o2)c1 | 0 | 1.3µM | - | 1.46µM | ?
Cc1nc(-c2cccc(F)c2)sc1CCNC(=O)Cc1ccc(F)cc1 | 0 | ? | - | ? | 0
O=C(CSc1nnc(-c2ccccc2F)o1)N1CCNC1=O | 0 | 0 | 0 | 0 | -
CC(=O)c1cccc(NC(=O)C2=CC(c3ccc(F)cc3)=NS(=O)(=O)N2C)c1 | 0 | ? | - | ? | 0
O=C1c2cccc3cccc(c23)C(=O)N1CCN1CCN(C(=S)Nc2ccc(Cl)cc2)CC1 | 0 | ? | 0 | ? | 0
CCOC(=O)C(=CNNc1c(C)csc1C(=O)OC)C(=O)OCC | 0 | ? | 0 | 15µM | 0
CCc1nc(SCC(=O)N2CCCC2)c2c(=O)n(C)c(=O)n(C)c2n1 | 0 | 0 | 0 | 0 | 0
CCCC(=O)c1c[nH]c(C(=O)NCc2cccnc2)c1 | 0 | 0 | 0 | 0 | 0
Cc1cccc(NC(=O)c2sc3nc(-c4cc5ccc(O)cc5oc4=O)[nH]c(=O)c3c2C)c1 | 0 | 21µM | - | 21µM | 0
C/C(N=Nc1nc2ccccc2s1)=N\Nc1ccccc1O | 0 | 9.2µM | 0 | 2.6µM | 0
O=C(CSc1ccccc1)NCc1ccccc1 | - | 0 | 0 | 0 | 0
O=C(Nc1ccc(CN2CCOCC2)cc1)c1ccc(-c2cc(Cl)ccc2Cl)o1 | 0 | ? | 0 | 23µM | 0
Cc1cccc(NC(c2cccc(Cl)c2)c2ccc3cccnc3c2O)n1 (stereo unspecified) | - | 5.2µM | - | 5.2µM | 0
COc1nc(OC)nc(N2CCCCCC2)n1 | 0 | ? | 0 | 0 | 0
O=C(CCNC(=O)c1ccc(Br)cc1)NNC(=O)c1ccccc1O | 0 | ? | 0 | 23µM | -
C#CCOCCOCCOCCNc1nc(N2CCN(C(=O)[C@H]([C@@H](C)CC)n3cc([C@@H](N)CC(C)C)nn3)CC2)nc(N2CCN(C(=O)[C@H]([C@@H](C)CC)n3cc([C@@H](N)CC(C)C)nn3)CC2)n1 | 0 | 14.6µM | 0 | ? | 0
COc1ccc(C2c3cc(OC)c(OC)cc3CCN2C(=O)c2cccc([N+](=O)[O-])c2)cc1OC (stereo unspecified) | - | 0 | 0 | ? | 0
O=C(Nc1nc2c(s1)CCCC2)c1ccc(N2C(=O)CCC2=O)cc1 | 0 | 0 | 0 | 0 | 0
C[C@@H]1CN([C@H](C)CO)S(=O)(=O)c2ccc(Br)cc2O[C@@H]1CN(C)C(=O)Nc1ccc(C(F)(F)F)cc1 | - | 21µM | - | ? | -
O=[N+]([O-])c1ccc(C[n+]2cccc3ccc4cccnc4c32)cc1 | 0 | 1.8µM | 0 | 1.6µM | 0
COC(=O)Nc1ccc(S(=O)(=O)N(C)C)cc1 | 0 | ? | - | 0 | 0
CCOc1cc(N2CCOCC2)c(OCC)cc1NC(=O)COC(=O)CCOc1cc(C)ccc1C | 0 | ? | 0 | 23µM | -
CC1=Nc2ccccc2/C1=C\c1nc(-c2ccccc2)oc1O | 0 | 0 | 0 | 0 | 0
CCC(Sc1nc2ccncc2[nH]1)C(=O)Nc1cc(Cl)ccc1C (stereo unspecified) | 0 | 29µM | 0 | 18µM | 0
SMILES | TDP1 block | DT40 TDP1 CPT | uPA generation | TDP1 cell noCPT | miR-21 reporter
O=C(/C=C\c1ccccc1OC(=O)c1ccccc1F)c1cc2ccccc2o1 | 0 | 8.2µM | 0 | 15µM | 0
COc1ccccc1C(=O)N1CCN(S(=O)(=O)c2ccccc2)CC1 | 0 | 0 | 0 | 0 | 0
CC(=O)N1c2ccccc2C(=O)C1N1CCN(c2ccc(F)cc2)CC1 (stereo unspecified) | 0 | ? | - | 14.6µM | 0
COc1ccc(NC(C)=O)cc1NC(C)C(=O)Nc1cccc(S(=O)(=O)N2CCOCC2)c1 (stereo unspecified) | 0 | 0 | 0 | 0 | -
Cc1cc(=O)c2c(C)ccc(C)c2[nH]1 | - | ? | 0 | 9.2µM | 0
COC(=O)c1scc(-c2ccc(C)cc2)c1S(=O)(=O)N1CCN(c2ccccc2F)CC1 | 0 | 13µM | - | 18.4µM | 0
O=Nc1nc2ncccn2c1-c1ccccc1 | - | 0.092µM | 0 | 0.52µM | -
COc1cccc(CN(C)C(=O)c2cccc(S(=O)(=O)N3CCN(c4ccc(F)cc4)CC3)c2)c1OC | 0 | 21µM | 0 | 13µM | -
CCN1CCN(C(=O)C2CCC(CNS(=O)(=O)c3ccc(NC(C)=O)cc3)CC2)CC1 (stereo unspecified) | 0 | 0 | 0 | 0 | 0
CN(Cc1ccccc1)S(=O)(=O)c1ccc(-c2cnc(C3CC3)o2)cc1 | 0 | ? | - | ? | 0
CC[C@@H](C)[C@H]1O[C@]2(CC[C@@H]1C)C[C@@H]1C[C@@H](C/C=C(\C)[C@@H](O[C@H]3C[C@H](OC)[C@@H](O[C@H]4C[C@H](OC)[C@@H](O)[C@H](C)O4)[C@H](C)O3)[C@@H](C)/C=C/C=C3\CO[C@@H]4[C@H](O)C(C)=C[C@@H](C(=O)O1)[C@]34O)O2 | 0 | - | - | - | -
Cc1cc(OCC(=O)NCCCn2ccnc2)c2c(C)cc(=O)oc2c1 | 0 | 0 | 0 | 0 | 0
CCCN(CCC)CCNC(=O)c1cc(Sc2ccc(Cl)cc2)nc2ccccc12 | 0 | 16µM | - | 18µM | 0
CCOC(=O)c1ccc(NC(=O)CSc2nc(-c3ccc(F)cc3)cc(C(F)(F)F)c2C#N)cc1 | 0 | ? | - | ? | 0
COc1ccccc1CC1S/C(=N/N=C/c2ccco2)NC1=O (stereo unspecified) | 0 | ? | 0 | 6.5µM | 0
Cc1ccc(COC(=O)c2nn(C)c(=O)c3ccccc23)cc1 | 0 | ? | 0 | 13µM | 0
COc1cc(/C=N\NC(=O)OC(C)(C)C)ccc1OC(=O)c1ccco1 | 0 | 0 | 0 | 0 | 0
COc1ccc(-c2cnc3nc[nH]c(=O)c3n2)cc1 | 0 | 0 | 0 | 0 | 0
O=C(NCc1cccs1)c1ccc(CSc2nc3ccncc3n2Cc2cccc(F)c2)cc1 | 0 | ? | - | 20.6µM | 0
O=C1CCC/C=C/C[C@H](CC(=O)N(CCO)Cc2ccccc2)C(=O)N[C@@H](Cc2ccccc2)CO1 | 0 | ? | 0 | 21µM | -
O=C(Cc1ccccc1)Nc1cccc([N+](=O)[O-])c1 | 0 | 0 | 0 | 0 | 0
O=C(Nc1ccccn1)c1ccc2ccccc2c1O | - | 0 | 0 | 14.6µM | 0
CC1CN(Cc2nc3c(c(=O)n(C)c(=O)n3C)n2CCCc2ccccc2)CC(C)O1 (stereo unspecified) | - | 0 | 0 | ? | -
CCOc1ccc(C(=O)NCCn2cc(SCC(=O)Nc3ccccc3)c3ccccc32)cc1 | 0 | ? | - | 23µM | ?
Cc1cc(=O)oc2cc(OCC(=O)Nc3nccs3)ccc12 | 0 | 0 | 0 | 0 | 0
CCN(CC)CCNC(=O)c1cc2c(=O)n(C)c3ccccc3c2s1 | - | 18µM | 0 | 21µM | 0
